# Measured values as given in PubChem BioAssay.
# Unmarked numbers belong to inactive results. Calls of active or inactive are those of the source.
# Test: growth effects on S. cerevisiae YJM789 – YJM789 clinical isolate, OD600, 24 h, basal, primary screen (AID 1089);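 note: growth of clinical yeast isolate S. cerevisiae YJM 789 seeded 1000 cells per well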
# Conditions: higher = more signal, called active from +8 up or from −8 down
# Note: test concentration not given here.
row,SMILES,z-score
1,[N-]=[N+]=NCc1ccccc1C[C@@]1(C(=O)NCc2ccccc2)N=C(c2ccc(OCCCO)cc2)O[C@@H]1c1ccccc1N=[N+]=[N-],-1.38
2,[N-]=[N+]=NCc1ccccc1C[C@@]1(C(=O)N2CCOCC2)N=C(c2ccc(OCCCO)cc2)O[C@@H]1c1ccccc1,-1.11
3,COc1ccc(NC(=O)O[C@H]2[C@H](OC(=O)Nc3ccccc3)[C@H](OC(=O)Nc3ccccc3)[C@@H](OC)O[C@@H]2CO)cc1,0.855
4,COCCOC(=O)N1C(=O)[C@@]2(c3ccccc31)[C@H](C(=O)N1CCN(c3ncccn3)CC1)[C@H]1C(=O)O[C@H](c3ccccc3)[C@H](c3ccccc3)N1[C@@H]2c1ccc(O)cc1,0.232
5,CCCCO[C@H]1C[C@H]2C(I)=C[C@@H]1C(=O)[C@]21CO1,-1.88
6,COc1ccc(CN(C2=CC[C@@]3(C(N)=O)C(=O)C(Cl)=C(Cl)C(=O)[C@@]3(C#N)C2)S(=O)(=O)c2ccc(Br)cc2)cc1,-1.62
7,CCCCN1CC=CC23O[C@@H]4/C=C\CCC(C)OC(=O)C4[C@H]2C(=O)N(C(CO)C(C)C)[C@@H]3C1=O (stereo not given in full),-0.824
8,[N-]=[N+]=NCc1ccccc1C[C@]1(C(N)=O)N=C(c2ccc(OCCCO)cc2)O[C@H]1c1ccccc1,0.458
9,C=CCNC(=O)[C@H]1[C@@H]2C(=O)O[C@@H](c3ccccc3)[C@@H](c3ccccc3)N2[C@@H](c2ccc(O)cc2)[C@]12C(=O)Nc1ccc(C#CC3(O)CCCCCC3)cc12,-0.494
10,NCCCCCNC(=O)[C@@H]1C[C@@H]2C(=O)NCC(=O)N2[C@@H]1c1cccc(OCCO)c1,-0.0012

# Test: S. pombe growth modifiers, basal conditions – strain 972, OD600, 24 h, no modulator, primary screen (AID 1090);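 note: basal condition with compound alone and no growth modifier present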
# Conditions: S. pombe 972 growth, higher = more signal, called active from +8 up or from −8 down
row,SMILES,z-score
1,COc1cc2c(cc1OC)CN(C(=O)[C@@H]1[C@H]3C(=O)O[C@H](c4ccccc4)[C@H](c4ccccc4)N3[C@H](c3ccc(OCCO)cc3)[C@@]13C(=O)Nc1ccc(C#CC4(O)CCCCCC4)cc13)CC2,0.888
2,C=C(/C(=C/C[C@H](OC(C)=O)c1cccc(OCCO)c1)c1cnc2ccccc2c1)C(C)C,-0.3
3,OCCCC1=CC(c2ccc(CN3CCCC3)cc2)N(Cc2sc3ccccc3c2Cl)CC1 (stereo not given),-14.3 (active)
4,CCOC(=O)C[C@H]1[C@H](OC(=O)c2ccccc2-c2ccccc2)[C@@H](NC(=O)C2CCCCC2)c2cc(OCCCO)ccc2N1C(=O)Cc1ccc(OC)cc1,-0.0289
5,CN1C(=O)C2C=CC(C(O)c3cccc4ccccc34)N(N3CCCCC3)C2C1=O (stereo not given),1.13
6,CC1=C([C@H](O)CCc2ccccc2)[C@H](CO)[C@@H]2C(=O)N(C)C(=O)[C@@H]2C1,-0.589
7,O=C1O[C@@H](c2ccccc2)[C@@H](c2ccccc2)N2[C@@H](c3ccc(OCCO)cc3)[C@]3(C(=O)Nc4ccccc43)[C@@H](C(=O)O)[C@H]12,-0.272
8,C=C(/C(=C/C[C@@H](OC(C)=O)c1cccc(OCCO)c1)c1cc(C(=O)OC)ccc1OC)C(C)C,0.114
9,CCOC(=O)C[C@H]1[C@H](OC(=O)c2cc3ccccc3oc2=O)[C@@H](NC(=O)c2ccc(-c3ccccc3)cc2)c2cc(OCCCO)ccc2N1C(=O)c1ccc2ccccc2n1,0.394
10,CC[C@H]1C2=C3C(CC[C@H]4C(OCc5ccc(F)cc5C(F)(F)F)OC[C@](C)([C@@H]34)N(C(=O)OC(C)(C)C)C2)C(COC)C1COC (stereo not given in full),0.78
11,C=CCOC(=O)[C@H]1[C@@H]2C(=O)O[C@@H](c3ccccc3)[C@@H](c3ccccc3)N2[C@@H](c2ccc(OCCOC(=O)[C@H]3C[C@H]4C(=O)N[C@@H](CCCCNC(C)=O)C(=O)N4[C@H]3c3ccc(O)cc3)cc2)[C@]12C(=O)Nc1ccccc12,-1.54
12,[N-]=[N+]=Nc1ccccc1[C@@H]1OC(c2ccc(OCCCO)cc2)=N[C@]1(Cc1ccccc1)C(=O)NCC(O)CO (stereo not given in full),-1.4
13,COc1ccc(C(O)C2C=CC3C(=O)N(c4ccccc4)C(=O)C3N2Nc2ccc([N+](=O)[O-])cc2)cc1 (stereo not given),1.4
14,O=C1OCC=C[C@H]2OC34C=CCN(Cn5nnc6ccccc65)C(=O)[C@H]3N(CCCO)C(=O)[C@@H]4[C@@H]12 (stereo not given in full),-0.883
15,CCC[C@@H]1C[C@@]1(CCC)[C@@H](NC(=O)OCc1ccccc1)c1ccc(-c2ccccc2)cc1,-15.5 (active)
16,CC(C)(C)OC(=O)CC[C@@]1(C(=O)NCc2ccccc2)N=C(c2ccc(OCCCO)cc2)O[C@@H]1c1ccccc1N=[N+]=[N-],0.501
17,COCCCNC(=O)[C@]1(CCS(=O)(=O)c2ccccc2)N=C(c2ccc(OCCCO)cc2)O[C@@H]1c1ccccc1CN=[N+]=[N-],0.971
18,C=C(COC)/C(=C/C[C@H](OC(=O)c1ccncc1)c1ccccc1OCCO)c1cnc2ccccc2c1,-0.997

row,SMILES,z-score
1,O=C(NCC(F)(F)F)[C@@H]1c2ccccc2C(=O)N(Cc2cc(F)cc(C(F)(F)F)c2)[C@H]1c1ccc(CO)cc1,-0.793
2,Cc1ccccc1C(O)C1C=CC2C(=O)N(C)C(=O)C2N1N(c1ccccc1)c1ccccc1 (stereo not given),0.503
3,COCCOC(=O)N1C(=O)[C@@]2(c3cc(C#CC4=CCCCC4)ccc31)[C@H](C(N)=O)[C@H]1C(=O)O[C@H](c3ccccc3)[C@H](c3ccccc3)N1[C@@H]2c1ccccc1OCCO,0.0645
4,C[N+](C)(C)CCCCCCNC(=O)[C@H]1C[C@H]2C(=O)NCC(=O)N2[C@H]1c1ccc(O)cc1,0.332
5,O=C1OCC=C[C@H]2OC34C=CCN(Cc5ccccc5)C(=O)[C@H]3N(CCCCCCO)C(=O)[C@@H]4[C@@H]12 (stereo not given in full),0.0262
6,COc1ccc(-c2nc(-c3ccccc3)c3c(c2C)CO[Si]3(C(C)C)C(C)C)cn1,-0.391
7,COCCOC(=O)N1C(=O)[C@@]2(c3cc(C#CC4(O)CCCCCC4)ccc31)[C@H](c1ccc(O)cc1)N1[C@H](c3ccccc3)[C@H](c3ccccc3)OC(=O)[C@H]1[C@@H]2C(=O)NC[C@H](O)c1ccccc1,-0.312
8,[N-]=[N+]=NCc1ccccc1C[C@@]1(C(=O)NCc2ccccc2)N=C(c2ccc(OCCCO)cc2)O[C@@H]1c1ccccc1N=[N+]=[N-],1.57
9,[N-]=[N+]=NCc1ccccc1C[C@@]1(C(=O)N2CCOCC2)N=C(c2ccc(OCCCO)cc2)O[C@@H]1c1ccccc1,-1.72
10,COc1ccc(NC(=O)O[C@H]2[C@H](OC(=O)Nc3ccccc3)[C@H](OC(=O)Nc3ccccc3)[C@@H](OC)O[C@@H]2CO)cc1,0.887
11,COCCOC(=O)N1C(=O)[C@@]2(c3ccccc31)[C@H](C(=O)N1CCN(c3ncccn3)CC1)[C@H]1C(=O)O[C@H](c3ccccc3)[C@H](c3ccccc3)N1[C@@H]2c1ccc(O)cc1,1.07
12,CCCCO[C@H]1C[C@H]2C(I)=C[C@@H]1C(=O)[C@]21CO1,-4.81
13,COc1ccc(CN(C2=CC[C@@]3(C(N)=O)C(=O)C(Cl)=C(Cl)C(=O)[C@@]3(C#N)C2)S(=O)(=O)c2ccc(Br)cc2)cc1,-2.63
14,CCCCN1CC=CC23O[C@@H]4/C=C\CCC(C)OC(=O)C4[C@H]2C(=O)N(C(CO)C(C)C)[C@@H]3C1=O (stereo not given in full),-0.753
15,[N-]=[N+]=NCc1ccccc1C[C@]1(C(N)=O)N=C(c2ccc(OCCCO)cc2)O[C@H]1c1ccccc1,-1.74
16,C=CCNC(=O)[C@H]1[C@@H]2C(=O)O[C@@H](c3ccccc3)[C@@H](c3ccccc3)N2[C@@H](c2ccc(O)cc2)[C@]12C(=O)Nc1ccc(C#CC3(O)CCCCCC3)cc12,0.369
17,NCCCCCNC(=O)[C@@H]1C[C@@H]2C(=O)NCC(=O)N2[C@@H]1c1cccc(OCCO)c1,-0.926
